HT1080NT lethal – qHTS for induction of synthetic lethality in tumor cells producing 2HG: qHTS for the HT-1080-NT fibrosarcoma cell line. hit rate 1.6% among 360,000. HT-1080-NT fibrosarcoma viability, CellTiter-Glo ATP luminescence, 48 h. Potency, µM (top dose mostly 46.1 µM), for the others: at the highest dose activity, negative = less viability, usual class: cytotoxic;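 further: NT is the 2HG producing partner of a matched IDH1 knockdown line; potency means the concentration at half of the fitted maximal effect; 0% = DMSO-treated cells and -100% = media-only wells without cells; nearly all actives have a fitted effect of over 55% in size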
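Fibrosarcoma NT cells, 750 per well in 5% FBS RPMI, were exposed to compound for 48 hours. Viability: CellTiter-Glo luminescence.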
KB-V1 MDR tox – qHTS assay for MDR1-selective chemotherapeutics: Primary screen using the drug-selected MDR subline cells KB-V1. hit rate 3.4% among 400,000. KB-V1 MDR cells viability, CellTiter-Glo, 72 h. Potency, µM (doses to about 46.1 µM), most hits filed as cytotoxic; further: potency means the concentration at half of the fitted maximal effect; nearly all actives have a fitted effect of over 60% in size
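Cells of the MDR subline KB-V1 are plated, dosed with compound at multiple concentrations, and incubated 72 h at 37 degrees C; CellTiter-Glo is then added and luminescence read after 10 min.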
HT1080 IDH1KD tx – qHTS for induction of synthetic lethality in tumor cells producing 2HG: qHTS for the HT-1080-IDH1KD cell line; HT-1080 IDH1 knockdown viability, ATP luminescence, 48 h; Potency, µM (series often up to 46.1 µM), for the others: top-dose activity, negative = toxicity, hits mostly cytotoxic; hit rate 2% among 360,000; AID 686971, 2013;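 further: potency means the concentration at half of the fitted maximal effect; 0% = DMSO wells and -100% = cell-free medium wells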
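Knockdown cells (IDH1KD HT-1080) received compounds 2 h after plating at 750 cells/well and were kept 48 h at 37 °C in 5% FBS RPMI. A CellTiter-Glo luminescence read gave % activity for curve fitting.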
IL-1B inflam inh – qHTS for Inhibitors of Inflammasome Signaling: IL-1-beta AlphaLISA Primary Screen | activity change, % at 57.5 µM | THP-1 LPS/ATP IL-1B secretion, AlphaLISA, 16 h; stronger effect = lower value | hit rate 4.7% among 360,000; in the data active means activity change below about -50%; inconclusive means mostly about -30% to -49%
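Secreted IL-1B measured by AlphaLISA bead assay after 16 h compound exposure of THP-1 cells; compounds (final up to 57.5 uM) added 1 h before LPS (250 ng/mL) and ATP (1.25 mM) stimulation; lower signal means less secretion.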
KB-3-1 tox – qHTS assay for MDR1-selective chemotherapeutics: Primary screen using the parental adenocarcinoma cell KB-3-1. KB-3-1 viability, CellTiter-Glo ATP luminescence, 72 h. Potency, µM (highest dose often 46.1 µM), most hits filed as cytotoxic. hit rate 1.4% among 400,000; further: potency means the concentration at half of the fitted maximal effect; nearly all actives have a fitted effect of over 60% in size
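Cytotoxicity measured as CellTiter-Glo luminescence after 72 h at 37 C. Compound titrations were pinned onto drug-naive KB-3-1 parental adenocarcinoma cells grown in DMEM with 10% FBS, and normalized data fitted to concentration-response curves.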
* = called active by the depositor; i = inactive; ? = inconclusive; / = no result shown; ! = not confirmed by another sample. Compounds with a hit are over-represented: about 8.8% of the library has one in this group of screens. Unless noted, the call rests on the fitted dose curve; in most records, active means well fitted curve in the direction sought with a large enough effect; inconclusive means small, poorly fitted or top-dose-only effect, or another doubt; inactive means no such curve, though single readings can be large; an effect the other way counts as inactive or inconclusive. Unless noted, on the % scale 0 is the no-effect control and ±100 the full control effect.

SMILES	HT1080NT lethal	KB-V1 MDR tox	HT1080 IDH1KD tx	IL-1B inflam inh	KB-3-1 tox
Cc1cccc(Nc2ccccc2C(=O)OCC(=O)NCc2ccco2)c1C	-1%	13µM*	?	5	?
CCc1nc2ccccc2c(C(=O)OCC(=O)Nc2cccc(S(=O)(=O)N3CCOCC3)c2)c1C	?	6.5µM*	?	-78*	21µM*
CC(C)(C)C1CCC(CN2CCC(CN3C(=O)C(=O)NC[C@@H]3Cc3ccccc3)CC2)CC1 (stereo partly drawn)	0%	i	5%	-56*	i
CC(O)(c1ccc(Cl)cc1)C(c1ccccc1)c1ccccn1 (stereo not drawn)	4%	?	6%	-2	i
Oc1c(Br)cc(Br)cc1-c1nc2ccccc2s1	/	i	/	/	i
O=C1/C(=C\c2ccc(Cl)cc2)CCC1CNc1ccc(Cl)cc1 (stereo not drawn)	-4%	i	?	-57*	i
CCOC(=O)c1cc(-c2ccc(OC)cc2OC)nn1-c1ccc(C(=O)O)cc1	1%	i	0%	0	i
O=S(=O)(c1ccc(Cl)s1)N1CCCc2cccc(O)c21	-14%	i	-2%	?	i
CCc1nc2ccc(C(=O)NC(C)(C)C)cn2c1N(CC)Cc1cccc(Br)c1	?	21µM*	?	-58*	?
Cc1cc(C)nc(N(C#N)CN2C(=O)c3ccccc3C2=O)n1	6%	i	-2%	-15	i
CC(=O)NCCNc1nc(NCc2cccs2)nc2ccsc12	-2%	i	11%	111	i
COc1ccc(NC(=O)C(=O)NCC2CCCN2S(=O)(=O)c2cc(C)ccc2C)cc1 (stereo not drawn)	?	5.8µM*	18µM*	-3	5.8µM*
CCCCCCSc1nsc(NC(=O)CC(C)C)n1	?	i	15µM*	7	i
CC(=O)Nc1cc(-c2cccc(N)c2)cn2c(-c3ccc(C(C)=O)cc3)cnc12	?	i	?	8	i
Oc1c(Cl)cc(Cl)c2cccnc12	?	i	21µM*	126	?
Oc1c(Cl)cc(Cl)cc1CNc1nc2ccccc2[nH]1	-30%	i	?	-84*	i
Cc1ccc(/C=C/S(=O)(=O)NCCC(=O)NCc2ccccc2F)cc1	5%	i	6%	-11	i
Cc1ccc(C2=CC(c3ccccc3)n3ncnc3N2)cc1 (stereo not drawn)	17%	i	17%	-18	i
COc1ccc(C2C3=C(CC(C)(C)CC3=O)Oc3ncn(Cc4ccccc4)c(=N)c32)cc1 (stereo not drawn)	?	3.3µM*	?	-55*	i
C/C(=C/CCC(C)(O)C1CC[C@@]2(C)[C@@H]3CC=C4[C@@H](CC[C@H](O[C@H]5O[C@@H](CO)[C@H](O)[C@@H](O)[C@@H]5O)C4(C)C)[C@]3(C)C(=O)C[C@]12C)CO[C@@H]1O[C@H](CO)[C@@H](O)[C@H](O)[C@H]1O (stereo partly drawn)	0%	?	12%	-1	i
COc1ccccc1C(=O)Nc1nnc(CCc2ccccc2)s1	7.3µM*	?	6.5µM*	-28	12µM*
CCCCCCn1c(Br)nc2c1c(=O)n(C)c(=O)n2C	1%	?	-14%	41	i
CCOC(=O)c1cnc2c(ccc3ccccc32)c1Nc1ccc(OC)c(OC)c1	/	?	/	/	7.3µM*
Clc1cccc(CNCCNCc2cccc(Cl)c2)c1	-26%	i	-18%	-53*	i
Cc1nc2ccc(Cl)cc2c(-c2ccccc2Cl)c1CC(=O)O	-3%	i	-1%	36	i
SMILES	HT1080NT lethal	KB-V1 MDR tox	HT1080 IDH1KD tx	IL-1B inflam inh	KB-3-1 tox
CCCCc1ccc(NC(=O)CSc2nc(=O)n(CCN3CCOCC3)c3c2CCC3)cc1	6%	i	3%	-70*	i
CCOC(=O)N1CCN(C(=O)C[C@@H]2C[C@@]3(C(=O)OCC)CCCC=C3N(Cc3ccccc3)C2=O)CC1	17%	i	10%	-12	i
COc1cc2c[n+](C)c3c4ccccc4ccc3c2cc1OC	?	?	16µM*	-112*	9.2µM*
CC(c1ccccc1)N(CCC(c1ccccc1)C1CCOC(C)(C)C1)C(=O)c1ccco1 (stereo not drawn)	7%	9.2µM*	-2%	0	i
COc1ccc(N/C=C2\CCc3ccccc3C2=O)cc1	?	i	?	1	?
O=C(C[n+]1ccc(/C=C/c2ccccc2)cc1)c1ccc2c(c1)OCCO2	?	?	16µM*	-94*	12µM*
O=C(O)/C=C/c1ccc([N+](=O)[O-])o1	1%	i	-1%	-20	i
c1nc(NCCCN2CCCCC2)c2cc(-c3ccc4c(c3)OCO4)ccc2n1	/	i	/	/	?
CC(C)(C)c1ccccc1OCCCCCNCCO	?	?	?	-53*	i
Cc1c(C(=O)Oc2ccc(Br)cc2)sc2ncn(Cc3ccccc3F)c(=O)c12	/	i	/	/	i
Cc1ccccc1Cn1ccc(NC(=O)c2cnn3c2NC(c2ccccc2)CC3C(F)(F)F)n1 (stereo not drawn)	?	i	?	-66*	i
CC1CCN(CCc2nc3cc(NC(=O)COc4ccc(Cl)cc4)ccc3n2C)CC1	?	i	?	-96*	?
CCNC(=S)N/N=C/c1c(Cl)cccc1Cl	5%	i	0%	14	i
COc1ccc(/C=C/C(=O)c2c(O)cc(C)oc2=O)c(OC)c1	-27%	?	?	-18	?
CCOC(=O)c1c2c3c(cccc3n(C)c1=O)C(=O)c1ccccc1-2	-19%	21µM*	-20%	?	?
Cc1cccc(CCN(C(=O)c2csnn2)C(C(=O)NC2CCCC2)c2ccco2)c1 (stereo not drawn)	-18%	i	-13%	-85*	i
CCOC(=O)c1c(C)cc2c(CO)n[nH]c(=O)c2c1C	-5%	0.82µM*	-11%	-11	i
CCCCCCSc1ccc(-c2nc3ccc(C)cn3c2NCc2ccccc2)cc1OC	-24%	?	?	-53*!	?
CC(C)(C)C1CCc2c(sc(NC(=O)c3ccncc3)c2C(N)=O)C1 (stereo not drawn)	0%	12µM*	0%	-17	i
Cc1c(NC2(c3nnnn3-c3ccc(Br)cc3)CCCCC2)c(=O)n(-c2ccccc2)n1C	1%	3.7µM*	-16%	-8	i
COc1ccc(N2CCN(C(=O)Cc3nn(C)c(=O)c4ccccc34)CC2)cc1	-1%	15µM*	-6%	58	i
Cc1ccc(S(=O)(=O)N2CCCc3cc(NC(=O)c4ccc(C(C)(C)C)cc4)ccc32)cc1	/	i	/	/	i
COc1ccc(NC(=O)Nc2nnc(C(C)(C)C)s2)cc1	5%	?	2%	-26	i
